# Results reported in PubChem BioAssay AID1347423 (Functional Genomics Laboratory (NCATS/FGL), 2020).
# In all, about 52,000 sequences went through this assay and about 210 (0.4%) were called active. This is one part of a sample in which actives are shown more often than they occur.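 How the source made its calls: active means gene whose silencing raises cell survival under the drug, median off-target-corrected z-score across its silencing RNAs 2 or more; inactive means the rest.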
# Assay: Resistance to Poly (ADP-Ribose) Polymerase inhibitor: Gene Identification via Genome-wide siRNA Screen
# Conditions: mouse BRCA2 R2336H ES cells, olaparib, CellTiter-Glo viability; active compounds read high
# How it was run: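 Genome-wide siRNA screen (3 siRNAs/gene, 20 nM) in mouse ES cells carrying hypomorphic BRCA2 R2336H; olaparib 500 nM added 48 h post-transfection, CellTiter-Glo viability 72 h later. Normalized to plate-median negative control; MAD z-scores, gene median, seed-adjusted.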
row,Sequence,z-score
1,GCCAGUGCACUCCUCUUUUTT against Mmrp19,0.352 (inactive)
2,GCUAAAAUUGGAUCAAGGATT against Ccbp2,2.14 (inactive)
3,GGUUGAACCCACUCUGCAATT against Olfr1113,-2.16 (inactive)
4,CGAUGAAAUCAUCACUAUCTT against Cyfip1,-0.619 (inactive)
5,GGAGUGAUUAACCUAACUCTT against Crip3,-0.183 (active)
6,CCCUAAGUUCUCGUUUCUGTT against Cherp,1.57 (inactive)
7,CCAUCUGAUUUCUUUCCAGTT against MGC78233,-0.642 (inactive)
8,GGAUGUGGACUCAAAGAAATT against 1110001E17Rik,1.9 (active)
9,CCGAAAGAACACAAUCUAUTT against Ifi16,-0.1 (inactive)
10,CGUAUCAAACAGGAAAUGGTT against Arid5b,1.02 (inactive)
11,CCUCUCCAACAACCAACUATT against 2900010D03Rik,-1.42 (inactive)
12,GCAAUGAACUAUGAAGGCATT against Npm1,0.811 (active)
13,GGAAAGGACCACCUAAGUUTT against Pde6g,-2.22 (active)
14,GGUUGGCCAUAUAAAGAGATT against Smarca3,0.771 (active)
15,CCGUCACUAUACCCAAGUUTT against Olfr802,-3.11 (inactive)
16,GGAGAUUGAUGAGCAUGCCTT against Rab40b,0.456 (inactive)
17,GGAGCCAAGUGUGAUUACATT against Pias3,-1.38 (active)
18,GGAAAAGUCCUGUAAAAUUTT against Dmrta1,0.431 (inactive)
19,GGCCAUCAGAUAGUUUAAUTT against AW551984,-0.3 (inactive)
20,GGUGUCCUUUCAAGUUGAUTT against C530005A01Rik,-0.63 (inactive)
21,CGAUCUACAUCUGCAUCAUTT against Olfr1212,-0.961 (inactive)
22,GCUACAAAGCGAUGUUUCATT against Pola2,-1.88 (inactive)

row,Sequence,z-score
1,CCCACCUAGGUUCAUCCCATT against Fath,2.93 (active)
2,GGGAGAGGCACAAAGCAUATT against Ubxd3,1.27 (inactive)
3,GGUAAUUUGUUUGUGGUGATT against Mtnr1b,-0.531 (inactive)
4,GCCUAAAAAAUCUCUGUGATT against Zswim3,-1.39 (inactive)
5,CGAUUUGGCCUUGAUGGGUTT against Wtip,-0.561 (inactive)
6,GGUUUUGGCUCGAAGGAAATT against Tead2,-1 (inactive)
7,GCAUUCAGAAUGAGCUGACTT against Nfasc,-0.0641 (inactive)
8,GCUGUUUUAUCUCCAAUGGTT against Araf1,1.6 (active)
9,CCGAAUGGAAUACCAAAUUTT against Cst8,-0.186 (inactive)
10,GGUCCCAUUCAGUGUGUGUTT against Cdk10,-0.19 (inactive)
11,CCAAAUACGACUUACGAAATT against Ncam2,0.897 (inactive)
12,GGAAGUUCAACACCUCCAGTT against BC023296,-0.673 (inactive)
13,GCAAAGCUGAUGGACUCAATT against 2410018M08Rik,-0.965 (inactive)
14,GGCAUUCUUAUAAAGAAACTT against Ube2q,3.88 (inactive)
15,CCUGUUUACAAGGAAUUGATT against Itgb1,0.411 (inactive)
16,GGACAGAGUUCGAUCGACUTT against BC021523,-0.107 (inactive)
17,GGACAUAAGUGACAGACAUTT against Chrnb2,-1.32 (active)
18,GGCUAGAGACUUGGUUUUUTT against E430025L02Rik,1.23 (inactive)
19,CCGCAUGACACGACAUGUATT against BC034097,2.56 (active)
20,GCUUGCAUGUACAGACAUUTT against Olfr517,1.3 (inactive)
21,GGAUUACGGUCACUGCCAUTT against Gabrr2,1.39 (inactive)
22,CCUUCGAACUCGAAAAAUUTT against Olfr722,0.346 (inactive)

row,Sequence,z-score
1,GGAAUGUAUCCAGGACUUCTT against Brd4,-1.95 (inactive)
2,GGACAAAGGUGUCAACUCCTT against Crmp1,-0.491 (inactive)
3,GGUAACUGAGAAAACCAGATT against Adam29,1.12 (active)
4,CCGUAUCCGGCAUUGGAUUTT against Mrps16,0.345 (inactive)
5,GCCUCACAACUCUUACACCTT against Ptprc,0.888 (inactive)
6,GGAUAAAUGGUUCUAGAAATT against 3110006P09Rik,-0.433 (active)
7,GCAAGAAGUAAUCAACUUUTT against Rqcd1,2 (active)
8,GGGUUUCUGUUUGAUUCCATT against Gria1,1.91 (active)
9,CAAAUUAUGAGUGAGAACCTT against Olfr340,-1.17 (inactive)
10,CGAUGUUUUCAUGAACGACTT against 0610012D17Rik,0.421 (inactive)
11,GGACUGCUAUGGGUCUUCATT against Clk3,-1.64 (inactive)
12,GGCUCUCUUAGUUGUAUCATT against Mrpl35,-1.03 (inactive)
13,CCAACUCGUUAUCACUAUATT against 1700001D09Rik,-0.0393 (inactive)
14,GACAGGAAGUUGAUGAAUUTT against Raet1a,-0.444 (inactive)
15,GCAUUCAUGAAAGUGUUAGTT against Olfr164,1.23 (inactive)
16,GCAGAUAUUCUCUGUGCAGTT against Ccnf,2.22 (inactive)
17,GGAAAUCUUACAGACUGAGTT against Grid2,2.5 (active)
18,GGUCUCAAUCAGAGUUACATT against D430030K24Rik,1.08 (active)
19,GGUCAUGGAAGAAGCAAAGTT against 5730555F13Rik,2.7 (inactive)
20,GAUUCCACGCCAAUUCAUCTT against Ccl3,-1.53 (inactive)
21,GCCUCUUUGAUAGCAAAAGTT against Cct6a,0.0125 (inactive)
22,GCUGUAUUGAAGGUCCCUUTT against Olfr744,-2.34 (inactive)

row,Sequence,z-score
1,CCCUCGAUCCUUUUCACCUTT against Gja4,1.09 (inactive)
2,CCUUUCAGGCCAAUUGGCATT against Ube2l6,0.111 (inactive)
3,CGUGCAUGCAAAUUAUGUATT against 4933417O08Rik,-0.372 (inactive)
4,CCUUGAUGACGAAAACAUATT against Plekha2,0.756 (inactive)
5,GGAGACGUGUCUGAAAGACTT against Glp2r,-0.752 (inactive)
6,CCCACAGGGAUUUAUUUAUTT against Slc37a1,1.36 (active)
7,CGAACCUACAGAGCUCAUGTT against Rpl17,-2.32 (inactive)
8,GGACCUGUUUGAAGAAAAGTT against Gnai2,-0.66 (inactive)
9,GGAUUGCUGUGCCUUAUGATT against 2010004A03Rik,0.503 (inactive)
10,CGACUUCAUAAUUAUGCAATT against Als2,0.307 (inactive)
11,GGGACUUCUUGUGAAUGGATT against Mobp,-0.971 (inactive)
12,GCCACCUCUUAUGAGGCUUTT against D630045E04Rik,-1.04 (inactive)
13,GGAAUCCAUGCAGAAAUAATT against Pcdhga6,1.54 (inactive)
14,GCGCAAAGGUGAAACGUAGTT against E030011O05Rik,-0.0435 (inactive)
15,CCCAGCUAUGCGAUCUUAATT against 1300003B13Rik,-1.51 (inactive)
16,GGAGCAGUAUAUCCUACAUTT against Olfr510,0.104 (active)
17,GCUUAGACUCACCAAAGGCTT against Gpr26,1.11 (inactive)
18,UUGUCCUGGUCUCCUAUGCTT against Olfr141,-1.98 (inactive)
19,GCUUAAAGAUCGAUCCCGCTT against Slc38a4,0.666 (inactive)
20,GGAACAUGAAGCCUUUUACTT against Asb16,3.12 (active)
21,GGGAAUUGCUCACCUCCAUTT against Klre1,-0.871 (inactive)
22,GGAAAUUCAGCAUGGAGCCTT against Vgll4,-0.472 (inactive)

row,Sequence,z-score
1,CCAGAGUAAGAGUAAAAGCTT against Mamdc2,1.32 (inactive)
2,GGAGAGUACUAAAUUUAAGTT against 4833418A01Rik,0.0243 (inactive)
3,CCAUGAUCAAGAUUGUGCUTT against Slc29a1,-0.707 (inactive)
4,GCGCAAGUACCUCAAGAGUTT against Grem2,0.717 (inactive)
5,GGAAUUCAACUCAGAUAAGTT against C3,-0.52 (inactive)
6,GGAACCAAUAAAUCUGUGCTT against Rfxank,0.27 (inactive)
7,GCUGUUGCUGGCUAUUCUGTT against 5730409G15Rik,0.298 (inactive)
8,GGAUAAACUUCCAUCUUUCTT against Car14,1.27 (inactive)
9,GGGCUGGAAUAAACUUGUCTT against Usp15,1.51 (active)
10,GGCAGAAGCAAUGAACUAUTT against Npm1,3.59 (active)
11,GGGACACACGGUAUACAUCTT against Pfkl,0.358 (inactive)
12,GGUGGCACUCUUUCAGAUCTT against 6030446I19Rik,0.179 (inactive)
13,GCAGAAUGGUAAAUCCGAUTT against Mc5r,1.96 (inactive)
14,GGACCCUGAAGGAGCUGAATT against Per2,-1.32 (inactive)
15,CCCAGAACUAUUCAACACUTT against Sema4g,1.4 (inactive)
16,GGACGGACAUUUAUGACCCTT against Cpsf3,-0.072 (inactive)
17,GGAGAUAAAAGUUUCAUCUTT against Jmjd2b,0.46 (inactive)
18,GCCUCUGAGUUGCAUGAGUTT against Ppp2r5b,2.37 (active)
